Experimental data as given in PubChem BioAssay (NCI).
About 83,000 compounds went through this panel and 20% of them were active in at least one assay; those are over-represented in the sample as a whole.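 96-well plates, one dose, 48 hours. Percent growth reported; active if below 10.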 A number with no mark means an inactive call. Activity calls are given as the source filed them.

system: MDA-MB-468 breast; assay: NCI-60 one-dose screen, 48 h (100 = growth as untreated, 0 = no growth, -100 = all killed); conditions: 10 µM unless noted

Row | SMILES | growth
1 | c1ccc(-c2nc(N3CCOCC3)c3c4c(sc3n2)CCCCCC4)nc1 | 57.4%
2 | CC(=O)OC1/C=C\CC/C=C\C1 (stereo unspecified) | 109%
3 | CCOC(C)=N | 117%
4 | COc1cc(NC(=O)Nc2cnc(Nc3ccc(N4CCOCC4)cc3)nc2Oc2ccc(C(F)(F)F)cc2)cc(OC)c1 | 110%
5 | CC(=O)c1cccc(N(C)S(=O)(=O)c2ccc(C)cc2)c1 | 111%
6 | COc1cc(C(=O)NC(=S)Nc2ccc3ccccc3c2)cc(OC)c1OC | 95.5%
7 | CS(=O)(=O)OC1CC(n2ccc(=O)[nH]c2=O)OC1COC(c1ccccc1)(c1ccccc1)c1ccccc1 (stereo unspecified) | 110%
8 | COc1ccc(C(=O)c2ccccc2CN2C(=O)c3ccccc3C2=O)cc1 | 115%
9 | CCOC(=O)c1cc(/C(=N\O)c2cc(OC)c(OC)c(OC)c2)n2c(C)cccc12 | 21.8%
10 | COc1ccc(-c2cc(-c3cc(OC)ccc3OC)nc(SCC(C)=O)c2C#N)cc1 | 56.2%
11 | COc1ccc(C2CC(c3cccs3)=NN2c2ccc(S(N)(=O)=O)cc2)cc1 (stereo unspecified) | 8.49% (active)
12 | [Ag].[Ag].[NH-]S(=O)(=O)c1ccc(N=Nc2cc(N=Nc3ccc(S([NH-])(=O)=O)cc3)c3c(NC(=O)C(Cl)Cl)cccc3c2OC(=O)C(Cl)Cl)cc1.[c-]1nccs1.[c-]1nccs1 | 61.4%
13 | C=CCNc1ccc2c3c(cccc13)C(=O)N(CC=C)C2=O | 60.3%
14 | CCc1nc2ccccc2[nH]1 | 109%
15 | Cc1ccc(/C=C/C(=N/N=C(N)N)c2ccccc2)cc1 | -6.79% (active)
16 | Cc1c(C(=O)O)nnn1-c1nccs1 | 107%
17 | CCOC(=O)C1C(=O)NC(C(=O)OCC)(C(=O)OCC)C1CC (stereo unspecified) | 108%
18 | Cc1ccccc1CNc1ccc(N2CCOCC2)cc1 | 97.8%
19 | COc1ccc(C2CC(c3cc(OC)c(OC)c(OC)c3)=NN2c2ccc(S(N)(=O)=O)cc2)cc1 (stereo unspecified) | 71%
20 | CC(=O)OCCC/C(=C/c1cc2ccccc2c2ccccc12)[N+](=O)[O-] | -69% (active)
21 | O=C(CSc1nc2ccccc2c(=O)n1-c1ccccc1)Nc1cccc(C(=O)/C=C/c2ccccc2Cl)c1 | 113%
22 | NC(=O)c1c(NC(=O)c2ccc3c(c2)OCO3)sc2c1CCC(=O)C2 | -35.3% (active)
23 | C#Cc1cccc(Nc2nc(Cl)nc3cc(NC(=O)CCl)ccc23)c1 | -71% (active)
24 | COC(=O)c1cc(Cl)cc([N+](=O)[O-])c1O | 95.3%
25 | CCCCCCCCCCCCCCCC(=O)OC[C@@]1(O)C[C@@]23CC[C@@H]4C(C)(C)CCC[C@@]4(C)[C@@H]2CC[C@H]1C3 | 103%
26 | CCC(C)(c1ccc(O)c(C)c1)c1ccc(O)c(C)c1 | 70.1%
